Laboratory results reported in PubChem BioAssay (NCATS).
Records with an inconclusive call do not appear. Values without a mark were called inactive. The call rests on the fitted dose curve; in most records, active means well fitted cell-killing curve with a large enough effect; inconclusive means small, poorly fitted or top-dose-only effect; inactive means no such curve, though single readings can be large or run the other way.

Assay: qHTS of pediatric cancer cell lines to identify multiple opportunities for drug repurposing: Primary screen for Saos-2 cells (AID 1347097); further: nearly all actives have a fitted effect of over 40% in size
Conditions: Saos-2 viability, CellTiter-Glo ATP luminescence, 48 h; series mostly up to 46 µM; activity change, negative = cytotoxic: at the top concentration
From the text: Drug repurposing or repositioning has been offered as a strategy for drug development in oncology programs. This approach has special potential for childhood cancers and other rare or orphan diseases, where the expected return on new drug development has been a disincentive to pharmaceuticals. […] In this project we exploit the poly-pharmacology of drugs to discover new indications via phenotypic screening of a panel of 19 well-characterized cell lines derived from solid tumors seen in children and adolescents. The goal is to identify approved drugs with previously unrecognized anticancer properties that has the potential to reveal new mechanisms and biological processes involved in carcinogenesis or drug resistance. We employed a titration-based paradigm (quantitative high-throughput screening or qHTS), where all compounds were tested at multiple concentrations for their effect on cell viability. Concentration-response curves (CRCs) were derived directly from the primary screen, and both potency and efficacy values were used to identify compounds with robust bioactivity profiles. We screened the NIH Chemical Genomics Center (NCGC) Pharmaceutical Collection (NPC) and Mechanism Interrogation Plate (MIPE) small molecule collections of approved and investigational compounds against these cell lines; and measured metabolically active cells after 48 hours of compound treatment as a proxy for cell viability. […] Assay Submitter: Nathalia J. Martinez, National Center for Advancing Translational Sciences, National Institutes of Health, Rockville, MD, USA; email: natalia.martinez@nih.gov Shen, M et al. Quantitative high-throughput phenotypic screening of pediatric cancer cell lines identifies multiple opportunities for drug repurposing. Oncotarget 2017 Dec 19;9(4):4758-4772. PMID 29435139.
The cells were obtained from University of North Carolina (UNC), Pediatric Preclinical Testing Program (PPT), and Coriell Institute (CI). qHTS cell viability assay: Cells were assayed in growth media at a density of 500-1,000 cells/well. Five microliters of cells were dispensed into 1,536-well, white, solid-bottom, TC-treated plates (Greiner Bio One) using a multidrop dispenser and incubated at 37 degrees C, 5% CO2, under a humidified atmosphere for 5 hours. Twenty-three nanoliters of compounds and controls (neutral control DMSO or positive control bortezomib at final concentration of 2.3 µM) were subsequently transferred by Kalypsys pintool. For primary screens, the MIPE collection was tested at 11-point dilutions (final concentrations range from 0.78 nM to 46 µM) and the NPC collection at 8-point dilutions (final concentrations range from 0.59 nM to 46 µM). Compounds tested in follow-up screens were assayed at 11-point dilutions. Cells were incubated for 48 hours, followed by addition of 3 µL of CellTiter-Glo (Promega). After a 15 min incubation at room temperature, samples were analyzed for luminescence intensity using a ViewLux High-throughput CCD imager equipped with clear filters.
On the % scale 0 is the no-effect control and ±100 the full control effect.

SMILES | activity change, negative = cytotoxic [%]
NNc1nnc(NN)c2ccccc12 | -4.61
CCCCCCCCCCCCCCCCCCO | -20.5
CCc1cccc(CC)c1NC(=O)CN(CC(=O)O)CC(=O)O | 0.0507
CN1CC(=O)NC1=N | 23.6
OCC(O)CS (stereo not given) | 13.8
CCc1nnc(NS(=O)(=O)c2ccc(N)cc2)s1 | 6.01
Cc1c(I)c(=O)n(-c2ccccc2)n1C | -4.53
CN/C(=C\[N+](=O)[O-])NCCSCc1csc(CN(C)C)n1 | 29.7
C=CCNC(N)=S | 18.8
Nc1ncnc(Nc2ccccc2)n1 | -11.6
COc1ccccc1OC(=O)Oc1ccccc1OC | -14.9
O=C(O)Cn1c(C(=O)Nc2nc(-c3ccccc3Cl)cs2)cc2ccccc21 | 7.17
CCCOC(=O)c1ccc(N)cc1 | -8.02
C=CCSCC1Nc2cc(Cl)c(S(N)(=O)=O)cc2S(=O)(=O)N1 (stereo not given) | 9.51
COc1ccc2cc(CCC(C)=O)ccc2c1 | 22.9
NC(=O)N[C@@H](CCC(=O)O)C(=O)O | -5.94
Cc1ccc(S(=O)(=O)NC(=O)NC2CCCCC2)cc1 | -7.49
CN[C@@H]1[C@@H](O)[C@@H](O[C@@H]2[C@H](O)[C@H](O[C@H]3OC(CN)=CC[C@H]3N)[C@@H](N)C[C@H]2N)OCC1(C)O (stereo not given in full) | 22.7
COC(=O)N/N=C/c1c[n+]([O-])c2ccccc2[n+]1[O-] | -17.1
CCCCCCCCCCCCCCCCN | -15.8

SMILES | activity change, negative = cytotoxic [%]
NC(=O)NC1NC(=O)NC1=O (stereo not given) | -10.9
COc1ccccc1Oc1c(NS(=O)(=O)c2ccc(C(C)(C)C)cc2)nc(-c2ncccn2)nc1OCCO | -24.2
O=C(O)[C@@H]1[C@H]2C[C@H]3c4[nH]c5ccccc5c4CCN3C[C@@H]2CC[C@@H]1O | -26.5
NS(=O)(=O)c1cc(C2(O)NC(=O)c3ccccc32)ccc1Cl (stereo not given) | 31.7
NCC1CCC(C(=O)Oc2ccc(CCC(=O)O)cc2)CC1 (stereo not given) | 1.49
C=CCN1C[C@H](C(=O)N(CCCN(C)C)C(=O)NCC)C[C@@H]2c3cccc4[nH]cc(c34)C[C@H]21 | -11.7
Cc1cc(C)c(NC(=O)CN(CC(=O)O)CC(=O)O)c(C)c1Br | 2.36
CCCCCCCCCCCCCCCCC(C(=O)O)C(O)(CC(=O)O)C(=O)O (stereo not given) | -13.3
CCN[C@H]1CN(CCCOC)S(=O)(=O)c2sc(S(N)(=O)=O)cc21 | 0.772
C[n+]1ccccc1/C=N/O | 18.8
O=C(/C=C/c1ccccc1)OCc1ccccc1 | 16.3
O=C1c2ccccc2C(=O)C1c1ccc(Br)cc1 | 25.8
O=C(O)c1ccccc1C(=O)Nc1ccc(S(=O)(=O)Nc2nccs2)cc1 | -19.5
C[C@@H](c1ncncc1F)C(O)(Cn1cncn1)c1ccc(F)cc1F (stereo not given in full) | 5.28
CC1(C)S[C@@H]2[C@H](NC(=O)C(C(=O)O)c3ccccc3)C(=O)N2[C@H]1C(=O)O (stereo not given in full) | 16.6
Cc1ccc(S(=O)(=O)NC(=O)NC2CCCCCCC2)cc1 | 22.1
CN1C(C)(C)CCCC1(C)C | -6.46
CCCNC(C)C(=O)Nc1c(C)csc1C(=O)OC (stereo not given) | -4.93
O=S1(=O)OC(c2ccc(O)cc2)(c2ccc(O)cc2)c2ccccc21 | -0.651
O=C(O)Cc1ccc(CCNS(=O)(=O)c2ccc(Cl)cc2)cc1 | -2.79
